Compound activity from PubChem BioAssay.
TDP1 inh = qHTS Assay for Inhibitors of Tyrosyl-DNA Phosphodiesterase (TDP1) | recombinant TDP1, AlphaScreen DNA substrate cleavage | Tyrosyl-DNA phosphodiesterase 1 (Homo sapiens), Q9NUW8 | actives 0.28% (n = 350,000) | Potency, µM (series often up to 130 µM), without a hit: at the highest dose activity change, negative = inhibition, hits mostly inhibitors; note: nearly all actives have a fitted effect of over 40% in size
Target sequence (Q9NUW8 whole entry, looked up): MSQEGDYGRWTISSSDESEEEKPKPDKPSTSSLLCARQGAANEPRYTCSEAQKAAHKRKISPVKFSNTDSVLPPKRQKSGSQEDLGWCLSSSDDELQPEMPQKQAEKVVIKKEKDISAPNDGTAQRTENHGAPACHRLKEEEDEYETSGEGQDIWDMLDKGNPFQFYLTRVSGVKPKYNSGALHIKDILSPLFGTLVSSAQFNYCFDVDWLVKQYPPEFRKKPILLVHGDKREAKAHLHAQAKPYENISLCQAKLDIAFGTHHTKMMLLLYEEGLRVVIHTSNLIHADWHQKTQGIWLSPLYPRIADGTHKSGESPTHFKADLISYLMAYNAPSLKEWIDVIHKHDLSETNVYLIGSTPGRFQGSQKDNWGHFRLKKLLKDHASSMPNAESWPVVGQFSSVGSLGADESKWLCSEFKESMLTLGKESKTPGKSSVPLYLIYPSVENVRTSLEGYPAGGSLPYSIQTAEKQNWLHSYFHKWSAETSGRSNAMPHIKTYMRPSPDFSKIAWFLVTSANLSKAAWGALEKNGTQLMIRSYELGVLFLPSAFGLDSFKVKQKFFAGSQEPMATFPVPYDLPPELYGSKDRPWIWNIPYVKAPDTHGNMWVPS
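Compounds were preincubated with Tdp1 (1 nM final) for 15 min at room temperature before substrate (15 nM final) started a 5 min reaction; beads (10 ug/ml final) were then added for 10 min before AlphaScreen detection.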
GCN5L2 inh = qHTS Assay for Inhibitors of GCN5L2; GCN5L2 HAT assay, ThioGlo1 CoA-SH fluorescence; Potency, µM (titrated, usually from 58.9 µM), inactives show at the top dose activity change, negative = inhibition, hits mostly inhibitors; actives 0.21% (n = 390,000); AID 504327, 2011
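Enzyme at 20nM final was mixed with library compounds for 15 min at room temperature. Peptide H3(1-25) at 75uM, acetyl-CoA at 70uM and ThioGlo1 at 50uM were then added. Plates were read immediately and after 20 min (Ex340nm/Em540nm).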
PLK1 PBD inh = qHTS for Inhibitors of PLK1-PDB (polo-like kinase 1 - polo-box domain): Primary Screen; Plk1 PBD binding of FITC phosphopeptide, fluorescence polarization; Potency, µM, for inactives: max response, negative = inhibition, most hits filed as inhibitors; actives 2.8% (n = 360,000); note: series mostly up to about 57 µM; nearly all actives have a fitted effect of over 65% in size
TDP1 cell CPT = qHTS for Inhibitors of human tyrosyl-DNA phosphodiesterase 1 (TDP1): qHTS in cells in presence of CPT; actives 12% (n = 420,000); chicken DT40 Tdp1-/-;hTDP1 cells + 20 nM CPT, ATP luminescence, 48 h; Potency, µM (titrated, usually from 46.2 µM), without a hit: at the highest dose activity change, negative = growth inhibition, actives largely listed as inhibitors; note: nearly all actives have a fitted effect of over 55% in size
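Chicken DT40 Tdp1-/- cells complemented with human TDP1, 400 cells/well, exposed to compounds plus 20 nM camptothecin for at least 48 h at 37 C; viability read as ATP content by CellTiter-Glo luminescence.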
VDR inhibitor = Inhibitors of the vitamin D receptor (VDR): qHTS | Vitamin D3 receptor (Homo sapiens), P11473 | VDR-SRC2-3 peptide fluorescence polarization, 2 h | Potency, µM, without a hit: max response, negative = inhibition, hits mostly inhibitors | actives 0.93% (n = 400,000)
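Reagent solutions, kept cold and dark, are dispensed first; compounds are then pinned in at 23 nl, plates briefly spun, and incubated 2 h at ambient temperature. Inhibition of VDR–SRC2-3 peptide binding is read by fluorescence polarization.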
TDP1 cell noCPT = qHTS for Inhibitors of human tyrosyl-DNA phosphodiesterase 1 (TDP1): qHTS in cells in absence of CPT; DT40 Tdp1-/- hTDP1 cells, no CPT, ATP luminescence, 48 h; Potency, µM (doses to about 46.2 µM), without a hit: at the top dose activity change, negative = growth inhibition, actives largely listed as inhibitors; actives 15% (n = 420,000); note: nearly all actives have a fitted effect of over 55% in size
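Compound effects on proliferation are scored in DT40 Tdp1-/-;hTDP1 cells in the absence of CPT. ATP levels (CellTiter-Glo luminescence) are recorded after a ≥48 hr, 37 °C incubation.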
* hit, by the source's call; ? = inconclusive; · = no result given; ! = not active in a repeat; [ ] = remark or other dose. Compounds with a hit are over-represented: about 18% of the library has one in this group of screens. Calls come from the whole dose curve; as a rule, active = well fitted curve in the direction sought with a large enough effect; inconclusive = small, poorly fitted or top-dose-only effect, or another doubt; inactive = no such curve, though single readings can be large; an effect the other way counts as inactive or inconclusive. % is set by controls: 0 for no effect and ±100 for the full control effect; potency is the fitted concentration of half-maximal effect.

SMILES	TDP1 inh	GCN5L2 inh	PLK1 PBD inh	TDP1 cell CPT	VDR inhibitor	TDP1 cell noCPT
CN(C)N1C(N)=C(C#N)C(c2ccsc2)C2=C1CCCC2=O (stereo not given)	5.6%	-4.7%	0.0%	-1.4%	?	-5.6%
COc1ccc(Br)c2c1-c1nc(NC(=O)c3ccccc3F)sc1C2	5.1%	-2.7%	·	20.6µM*	0.3%	18.4µM*
COc1ccc(S(=O)(=O)N2CCOCC2)cc1NC(=O)c1cc2ccccc2o1	0.3%	-21.7%	-5.2%	?	-1.0%	13µM*
COc1ccc(Cl)cc1N1C(=O)/C(=C\c2sccc2C)N=C1SCC(=O)NC1CC1	7.9%	-11.1%	1.9%	16.4µM*	-16.5%	16.4µM*
CCN(CC)C(=O)COc1ccc2oc(-c3ccco3)cc(=O)c2c1	·	-19.9%	-13.6%	-5.3%	-10.1%	6.3%
C#C[C@]1(OC(C)=O)CC[C@H]2[C@@H]3CCC4=C[C@@H](OC(C)=O)CC[C@@H]4[C@H]3CC[C@@]21C	4.3%	1.3%	·	?	-16.9%	15µM*!
CN(C)C(=O)CCN1CCOCC1	0.0%	-3.0%	23.8µM*	-46.6%	6.2%	?
CCOC(=O)C(=Nc1ccc(Cl)cc1)NO	1.9%	0.8%	4.7%	2.4%	19.0%	7.7%
COc1ccc(-c2ccc3c(c2)S(=O)(=O)c2cccc(C(=O)NCCOc4ccccc4)c2C3=O)cc1OC	-0.2%	-5.0%	5.4%	18.4µM*	-3.7%	?
Cc1cccc(-c2noc(CCCC(=O)NCc3ccco3)n2)c1	6.1%	-4.2%	·	14.6µM*	-3.5%	16.4µM*
Cc1ccc(-c2nc3ccc(Br)cn3c2Cc2cccc(Cl)c2)cc1	·	·	-1.8%	14.6µM*	·	9.2µM*
CCNc1nc(N)nc(-c2cc(Cl)ccc2O)n1	2.5%	-18.3%	5.3%	?	-1.4%	20.6µM*
COc1cccc(CNC(=O)CCCc2nnc3n(C)c(=O)c4sccc4n23)c1	2.6%	-3.9%	3.2%	-26.8%	-15.7%	-15.3%
CCc1nc2c(OCc3ccc4c(c3)OCO4)cccn2c1N(C=O)Cc1ccccc1	·	·	-1.8%	?	·	?
CCOc1ccc(NC(=S)Nc2ccc(Br)cc2Cl)cc1	-2.6%	-8.6%	-21.6%	-13.0%	-24.1%	?
O=[N+]([O-])c1ccc(S(=O)(=O)NCc2nc3cccnc3n2Cc2ccccc2Cl)cc1	13.2%	-7.7%	·	14.6µM*	-3.6%	14.6µM*
CCOCCCNC(=O)C1CCCN(c2ncnc3onc(C)c23)C1 (stereo not given)	1.1%	-13.4%	·	16.4µM*	7.5%	20.6µM*
Cc1nn(CC(=O)N2CCCCC2)c(=O)c2cc3occc3n12	0.0%	-21.5%	·	-6.0%	19.0%	-8.5%
COc1ccc(N2C(=S)N=C(Nc3cccc(C)c3)C23CCCCC3)cc1	-5.1%	1.9%	-10.3%	6.51µM*	?	-26.0%
O=C(Nc1ccc2c(c1)OCO2)C1CC(=O)N(c2ccc3c(c2)OCCO3)C1 (stereo not given)	0.0%	-7.0%	-2.3%	8.7%	-9.7%	-2.5%
Cc1ccc2oc(C(=O)N3CCN(c4cccc(C)n4)CC3)c(C)c2c1	·	-7.9%	26.7µM*	?	?	?
CCn1c2ccccc2c2cc(CN3CCN(Cc4cc(OC)ccc4O)CC3)ccc21	7.0%	-1.9%	-7.4%	25.9µM*	?	?
CCOn1c(-n2nc(C)cc2C)nc2ccccc2c1=O	3.9%	11.6%	-12.5%	8.7%	9.2%	-5.2%
CCN(CC)S(=O)(=O)c1ccc(NC(=O)c2nn(C)c3c2CSc2ccccc2-3)cc1	2.9%	-3.4%	·	?	-0.9%	18.4µM*
CC1(C(=O)Nc2cccc(-n3cnnn3)c2)Cc2ccccc2C(=O)O1 (stereo not given)	-2.1%	-9.7%	2.9%	-16.2%	3.3%	-10.2%
SMILES	TDP1 inh	GCN5L2 inh	PLK1 PBD inh	TDP1 cell CPT	VDR inhibitor	TDP1 cell noCPT
CCc1cccc(CC)c1NS(=O)(=O)c1ccc2c(c1)CCN2C(=O)C1CC1	-4.7%	-1.8%	·	?	-23.3%	-27.9%
CCN(C(=O)CN1C(=O)COc2ccc(S(=O)(=O)N3CCCCCC3)cc21)c1cccc(C)c1	9.8%	-17.0%	23.8µM*	?	?	?
CCc1nc2c(OCC(=O)C(C)(C)C)cccn2c1N(C=O)Cc1ccccc1	·	·	-6.7%	-2.5%	·	-5.6%
CNc1ccc2ncc(-c3cccc(C(=O)N(C)C)c3)n2n1	·	·	-13.1%	?	·	11.6µM*
CN1C[C@@H]2C(c3ccc(C(F)(F)F)cc3)C3(c4ccccc4)CC2(C3)[C@H]1c1ccccc1 (stereo not given in full)	6.9%	27.6%	5.4%	?	-19.1%	16.4µM*
O=C(NCCN1CCN(S(=O)(=O)c2ccc([N+](=O)[O-])cc2)CC1)C(=O)Nc1ccccc1	2.5%	1.8%	5.5%	-14.1%	3.0%	2.0%
COc1ccc(-c2ccc3c(c2)S(=O)(=O)c2cccc(C(=O)NC[C@@H]4CCCO4)c2C3=O)cc1OC	-3.2%	-5.3%	0.1%	?	-1.0%	?
CCNC(=O)C1CCCN(C(=O)c2cccc(C(F)(F)F)c2)CC1 (stereo not given)	·	·	2.9%	-14.2%	·	-17.5%
CC(=O)Nc1nc(-c2cc([N+](=O)[O-])cs2)cs1	-6.7%	-7.1%	-21.3%	-8.5%	-2.3%	?
N#Cc1ccc(C(=O)Nc2ccc(Cl)c(-c3nc4cc(Cl)ccc4o3)c2)c(F)c1	4.5%	0.6%	·	23.1µM*	-8.9%	18.4µM*
COc1ccc(-c2sc3cc4c(cc3c2-c2ccc(OCCN3CCOCC3)cc2)OCO4)cc1	6.0%	-1.0%	-10.5%	?	-2.9%	?
CN1CCN(Cc2cccc(Oc3ccccc3)c2)CC1	0.0%	-17.9%	6.3%	-13.9%	4.9%	?
CCCn1cnc2c(c1=O)c1nc3ccccc3nc1n2Cc1ccccc1OC	2.2%	1.1%	·	·	·	·
CC(=O)SCC(=O)N=c1sc2cc(F)ccc2n1C	4.1%	·	-4.0%	?	-12.3%	20.6µM*
Cc1cccc(NC(=S)NNC(=S)NCc2ccccc2)c1	9.6%	-2.6%	-27.5%	-10.1%	89.1µM*	3.0%
O=C(COc1ccc(Cl)cc1)NNC(=O)c1ccccc1C(=O)O	0.5%	0.7%	3.2%	21.1%	7.2%	-11.3%
COc1ccc2c(c1)Cc1sc(NC(=O)c3ccc(Cl)cc3)nc1-2	2.1%	-1.0%	·	20.6µM*	-26.4%	13µM*
